# Screening data from PubChem BioAssay.
# Only some compounds are listed: those with a hit (about 0.52% of all), similar ones and a draw of the others.
# GAA inh: alpha-glucosidase (human) inhibition. P10253. purified human GAA, 4-MU-alpha-glucoside fluorescence. Potency, µM (doses to about 76.9 µM), for the others: at the top dose activity change, negative = inhibition, hits mostly inhibitors. 200,000 tested, 0.005% active. AID 1466;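 note: plate controls were uninhibited enzyme wells for no effect and no-enzyme background for full effect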
#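 Fluorogenic assay: 4 nM human alpha-glucosidase with 400 uM 4-methylumbelliferyl-alpha-D-pyranoside in 50 mM citrate/phosphate, 0.005% Tween-20, pH 5.0, 20 min at room temperature. Compounds tested up to 77 uM; AC50 from Hill fits.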
# GAA glycogen: GAA glycogen-cleavage inhibition or activation. recombinant GAA, glycogen substrate, Amplex Red glucose oxidase fluorescence. Potency, µM (series often up to 76.4 µM), for inactives: at the highest dose activity change, negative = inhibition, usual class: inhibitors. 300,000 tested, 0.38% active. P10253;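 note: 0% = full enzyme reaction and -100% = no-enzyme basal signal; the screen sought inhibitors and activators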
#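 Recombinant human enzyme (4 nM); glycogen substrate; 37 C, 40 min, pH 5.0. Readout: coupled glucose oxidase/Amplex Red fluorescence.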
# KinaseGlo FLuc: counter-screen: inhibitors of Kinase-Glo firefly luciferase; Potency, µM (top dose mostly 38.3 µM), for the others: top-dose activity change, negative = inhibition, usual class: inhibitors; Q27757; Kinase-Glo luciferase, ATP luminescence, 8 min; 200,000 tested, 0.28% active; note: nearly all actives have a fitted effect of over 60% in size
#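 Inhibition of Kinase-Glo luciferase light generation was assessed at 10 uM ATP in pH 7.2 imidazole buffer, with luminescence measured after eight minutes at ambient temperature.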
# Lamin A splicing: LMNA splicing modulation. HeLa LMNA splicing GFP/RFP minigene ratio, 48 h. Potency, µM (series often up to 46.1 µM), inactives show at the top dose ratio change, negative = inhibition, actives largely listed as inhibitors. 200,000 tested, 0.01% active. AID 1487; active = well fitted inhibition curve with a large enough effect in the signal ratio, with a control signal flat, not every such curve was filed as active; inconclusive = small, poorly fitted or top-dose-only effect, or effect the other way, or a change in a side signal; the % refers to the signal ratio
#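 S3 HeLa cells stably expressing lamin A-EGFP splicing minigene plus DsRed2, 600 cells/well, 48 h compound exposure at 37C. Laser-scanning cytometry; analysed as GFP (500-530 nm)/RFP (575-640 nm) total intensity ratio; 0.5% DMSO vehicle.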
# GAA spleen mod: inhibits or activates alpha-glucosidase in human spleen homogenate | P10253 | human spleen homogenate, 4-MU-alpha-glucoside fluorescence | Potency, µM (highest dose often 79.9 µM), without a hit: at the top dose activity change, negative = inhibition, most hits filed as inhibitors | 240,000 tested, 0.006% active;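 note: 0% = enzyme with vehicle and -100% = no enzyme basal signal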
#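 Human spleen homogenate (1 ug) incubated with compounds and 1 mM 4-methylumbelliferyl-alpha-D-glucopyranoside in pH 5.0 citrate/phosphate buffer, 37 C, 40 min. Stopped at pH 10; 4-MU fluorescence (Ex 365/Em 440 nm); AC50 by Hill fit.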
# N370S GC: inhibitors or activators of N370S glucocerebrosidase for Gaucher disease; P04062; N370S GC spleen homogenate, 4MU-glucoside fluorescence; Potency, µM (titrated, usually from 59.4 µM), for inactives: top-dose activity change, negative = inhibition, most hits filed as inhibitors; 330,000 tested, 0.092% active;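 note: 0% = full enzyme activity and -100% = no enzyme basal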
# An asterisk follows results filed as active; ? = inconclusive; / = no result given; [ ] = another dose, or the depositor's remark. Unless noted, calls come from the whole dose curve; as a rule, active = well fitted curve in the direction sought with a large enough effect; inconclusive = small, poorly fitted or top-dose-only effect, or another doubt; inactive = no such curve, though single readings can be large; an effect the other way counts as inactive or inconclusive. Unless noted, % is set by controls: 0 for no effect and ±100 for the full control effect; potency is the fitted concentration of half-maximal effect.
SMILES,GAA inh,GAA glycogen,KinaseGlo FLuc,Lamin A splicing,GAA spleen mod,N370S GC
CCCNC(=S)Nc1ccc(Nc2ccccc2)cc1,-2%,16µM*,1%,0%,4%,3%
COc1ccc(Br)cc1S(=O)(=O)NNC(=O)c1c(C)nc2ccccn12,6%,10µM*,0%,9%[46 µM],2%,-7%
C=CCCCCCCC=C,/,/,/,/,-6%,-2%
CN(C)c1ccc(-c2cc(NCc3ccccc3)ncn2)cc1,/,/,-5%,-3%,15%,16%
COc1ccc(S(=O)(=O)Nc2ccccc2C(=O)O)cc1,/,/,3%,/,/,/
N#Cc1nc(Cc2ccccc2)oc1NCCN1CCOCC1,-3%,-6%,2%,9%,1%,3%
O=c1c(-c2ccccc2)nc2cnc(Oc3cccc(Cl)c3)nc2n1C[C@H]1CCCO1,/,/,/,?,-2%,14%
Cc1ccc2nc(-c3ccsc3)c(Nc3ccc(C(C)C)cc3)n2c1,/,-17%[76.3 µM],/,/,/,/
Cn1c(-c2cccc([N+](=O)[O-])c2)cnc1NCc1cccc([N+](=O)[O-])c1,-6%,22µM*,-2%,/,-4%,-13%
CC[C@H](C)[C@H](NC(=O)[C@H](CCC(=O)O)NC(=O)[C@H](CO)NC(=O)[C@@H](NC(=O)[C@H](C)N)C(C)C)C(=O)N[C@@H](CCC(N)=O)C(=O)N[C@@H](CC(C)C)C(=O)N[C@@H](CCSC)C(=O)N[C@@H](Cc1cnc[nH]1)C(=O)N[C@@H](CC(N)=O)C(=O)N[C@@H](CC(C)C)C(=O)NCC(=O)N[C@@H](CCCCN)C(=O)N[C@@H](Cc1cnc[nH]1)C(=O)N[C@@H](CC(C)C)C(=O)N[C@@H](C)C(=O)N[C@@H](CO)C(=O)N[C@H](C(=O)N[C@@H](CCC(=O)O)C(=O)N[C@@H](CCCNC(=N)N)C(=O)N[C@@H](CCSC)C(=O)N[C@@H](CCC(N)=O)C(=O)N[C@@H](Cc1c[nH]c2ccccc12)C(=O)N[C@@H](CC(C)C)C(=O)N[C@@H](CCCNC(=N)N)C(=O)N[C@@H](CCCCN)C(=O)N[C@@H](CCCCN)C(=O)N[C@@H](CC(C)C)C(=O)N[C@@H](CCC(N)=O)C(=O)N[C@@H](CC(=O)O)C(=O)N[C@H](C(=O)N[C@@H](Cc1cnc[nH]1)C(=O)N[C@@H](CC(N)=O)C(=O)N[C@@H](Cc1ccccc1)C(=O)O)C(C)C)C(C)C,/,/,/,/,-1%,-5%
c1ccc(Nc2cc(Nc3ccccc3)[nH]n2)cc1,-10%,28µM*,3%,-17%,-10%,23%
O=c1oc2ccccc2c2oc3cc(O)c(O)cc3c12,/,28µM*,1%,/,0%,-12%
COCCN=c1scc(-c2ccco2)n1/N=C/c1ccc(O)c(O)c1O,-3%,2%,-2%,-2%[46 µM],-3%,-9%
C=CCOc1cccc(CNc2ccc3[nH]c(=O)[nH]c3c2)c1,-2%,28µM*,-1%,/,-1%,-13%
O=C(O)/C=C\c1c2ccc(=O)c(O)c-2oc2c(O)c(O)ccc12,/,/,-3%[7.66 µM],/,/,/
Cc1ccc(C)c(-c2nn(-c3cc(N4CCN(CCO)CC4)ccc3[N+](=O)[O-])c(=O)c3ccccc23)c1,7%,-3%,-3%,6%,-2%,16µM*
CC1(C)CC(=O)c2c(oc3cc(O)c(O)cc23)C1,-5%,7.9µM*,-5%,16%,-6%,-4%
COc1cccc(C(=O)/C=C/Nc2cc(C)ccc2O)c1,-5%,28µM*,-3%,-20%,-17%,0%
COc1ccc(-c2nc3ccc(C)cn3c2Nc2ccc3c(c2)OCO3)cc1,/,18µM*,/,/,/,/
Cc1ccc2oc3nc(C)c(C(=O)O)cc3c(=O)c2c1,12%,1%,4.5µM*,-1%,-10%,-1%
CN1CCN(C(=O)Nc2cccc(Cl)c2)c2cccnc21,/,4.5µM*,/,/,/,/
C(=N\Nc1nc2ccccc2[nH]1)/c1ccc2ncccc2c1,/,?,/,/,-3%,-11%
CCOc1cc(/C=N/NC(=O)c2cc(-c3cccc(OC)c3)n[nH]2)ccc1O,/,/,-1%,/,/,/
COC(=O)c1nnc(N[C@@H](Cc2c[nH]c3ccccc23)C(=O)OC)nc1C(=O)OC,/,/,5%,/,12%,-6%
CN(C)c1ccc(-c2nc(N(C)C)c3ccccc3n2)cc1,/,/,-1%,13µM*,-7%,-5%
SMILES,GAA inh,GAA glycogen,KinaseGlo FLuc,Lamin A splicing,GAA spleen mod,N370S GC
COc1ccccc1N1CCN(C(=O)c2oc3ccccc3c2N)CC1,/,-14%[76.3 µM],/,/,/,/
COc1ccc2c(c1)c1c(C)c3cnccc3c(C)c1n2CCCN,/,/,-1%[7.66 µM],/,/,/
O=C(N/N=C/c1c(Cl)cccc1Cl)c1ccc(F)cc1,-11%,3%,0%,8%,-16%,4%
O=c1oc2ccc(Cl)cc2nc1/C=C(\O)c1cccs1,/,6.3µM*,/,/,-4%,11%
Cc1ccc2oc(=O)c(/C=C(\O)c3cccs3)nc2c1,/,13µM*,/,/,-2%,0%
COc1ccc(NS(=O)(=O)c2ccc3c(c2)n(C)c(=O)c(=O)n3C)cc1Cl,/,18%[76.3 µM],/,/,/,/
C/C(=N\Nc1ccc(Cl)cc1)c1ccccn1,1%,7.1µM*,-2%,7%,1%,-2%
